Results filed as inconclusive are left out. A call without a number means that no potency is given here. Calls of active or inactive are those of the source. Calls come from the whole dose curve; as a rule, active = well fitted cell-killing curve with a large enough effect in the repeat runs; inconclusive = weak or mixed curves; inactive = flat fitted curve, though single readings scatter.

The nature of this assay: qHTS assay to identify small molecule antagonists of the TGF-beta/Smad signaling pathway - cell viability counter screen (AID 1346824). Note: nearly all actives have a fitted effect of over 50% in size. The following applies: SBE-bla HEK293T viability, CellTiter-Glo luminescence; series mostly up to 76.8 µM. The source says: U.S. Tox21 Program National Center for Advancing Translational Sciences [NCATS] NIH Chemical Genomics Center [NCGC] U.S. Environmental Protection Agency [EPA] National Institutes of Environmental Health Sciences [NIEHS] National Toxicology Program [NTP] U.S. Food and Drug Administration [FDA] Tox21 Assay Overview: Transforming growth factor beta (TGF-beta) superfamily consists of a large number of structurally related dimeric proteins that act as hormones or local mediators in regulating a wide range of biological functions. This superfamily includes TGF-betas themselves, the bone morphogenetic proteins (BMPs) and the activins. These ligands induce oligomerization of serine/threonine receptor kinases and phosphorylate the cytoplasmic signaling molecules of Smad protein family. CellSensor SBE-bla HEK 293T cell line (Life Technologies, Carlsbad, CA), responsive to TGF-beta was used to screen Tox21 10K compound library for identification of agonists/antagonists of the Smad signaling pathway. This cell line contains a beta-lactamase reporter gene under control of the Smad binding element (SBE) stably integrated into HEK 293T cells. Also cytotoxicity of the compounds was tested in parallel by measuring the cell viability using CellTiter-Glo assay system in the same wells.
Tox21 Assay Protocol Summary: SBE-bla HEK 293T cells were dispensed at 4,000/well in 5 uL of assay medium into black wall/clear-bottom 1536-well plates using a Multidrop Combi (ThermoFisher Scientific, Waltham, MA) dispenser. After the assay plates were incubated at 37 C and 5% CO2 for an overnight, 23 nL of compounds dissolved in DMSO, positive controls or DMSO only was transferred to the assay plate by a Pintool station (Kalypsys, San Diego, CA). Compound transfer was followed by the addition of 1 uL of 0.25 ng/mL TGF-beta1 or assay buffer using two separate tips of Flying Reagent Dispenser (FRD, Aurora Discovery, San Diego, CA). The assay plates were incubated at 37 C and 5% CO2 for 5 hr. One uL of LiveBLAzer B/G FRET substrate (Life Technologies) was added using a Flying Reagent Dispenser (FRD, Aurora Discovery, San Diego, CA) and the plates were incubated at room temperature for 2 hr. Fluorescence intensity (405 nm excitation, 460 nm and 530 nm emissions) was measured using an Envision plate reader (PerkinElmer, Shelton, CT). For cytotoxicity read, 4 uL of CellTiter-Glo reagent (Promega Corporation, Madison, WI) was added to each well of the assay plates using FRD. After 30 min incubation at room temperature, the luminescence intensity was measured using ViewLux plate reader (PerkinElmer).
(In qHTS, concentration-response curves come from the screen itself.)
Take `CC(C)(C)C1CCC(O)CC1` (stereo not given): the Potency entry was “inactive”.

As to `CCOC(=O)/C=C\C(=O)OCC`, the Potency result was “inactive”.

Take `NS(=O)(=O)c1cc2c(cc1Cl)NC=NS2(=O)=O`: the Potency entry is “inactive”.

Turning to `OC[C@@H](O)[C@H](O)[C@H](O)[C@@H](O)CO`, the Potency result is “inactive”.

As for `Cc1cc(O)c2c(c1)C(=O)c1cc(O)cc(O)c1C2=O`, the Potency result was “inactive”.

Regarding `CCCCC(CC)COC(=O)CCCCCCCC(=O)OCC(CC)CCCC` (stereo not given), the Potency entry is “inactive”.

Regarding `CC1(C)CC(N=C=O)CC(C)(CN=C=O)C1` (stereo not given), the Potency result is “inactive”.

With `C=C(C)C(=O)OCCCCCC`, the Potency result is “inactive”.

On to `O=[N+]([O-])C(CO)(CO)CO`, for which the Potency result is “inactive”.

As to `C=C1CC[C@H](O)CC1=C/C=C1\CCC[C@]2(C)[C@@H]([C@H](C)/C=C/[C@H](C)C(C)C)CC[C@@H]12`, the Potency result is “inactive”.

Consider `CC1(C)O[C@@H]2C[C@H]3[C@@H]4C[C@H](F)C5=CC(=O)CC[C@]5(C)[C@H]4[C@@H](O)C[C@]3(C)[C@]2(C(=O)CO)O1`, for which the Potency result was “inactive”.

`Nc1nc2ncc(CNc3ccc(C(=O)N[C@@H](CCC(=O)O)C(=O)O)cc3)nc2c(=O)[nH]1`: the Potency entry was “inactive”.

Turning to `O=S(=O)(O)CCS`, the Potency result is “inactive”.

For `O=C1CCCCC1`, the Potency result is “inactive”.

Take `COCC(C)O` (stereo not given): the Potency entry was “inactive”.

Consider `Cn1c([N+](=O)[O-])cnc1COC(N)=O`, for which the Potency result is “inactive”.

Regarding `CCCCCCCCCC(=O)O`, the Potency result was “inactive”.

As for `Nc1cc(-c2ccncc2)c[nH]c1=O`, the Potency result is “inactive”.

On to `NCCNCCNCCNCCN`, for which the Potency result is “inactive”.

With `CCCCCC/C=C/CCCCCCCC(=O)O`, the Potency entry is “inactive”.

Take `CC(C)n1c(/C=C/[C@@H](O)C[C@@H](O)CC(=O)O)c(-c2ccc(F)cc2)c2ccccc21`: the Potency entry was “inactive”.

For `COCC(=O)O`, the Potency result is “inactive”.

Turning to `OCC#CCO`, the Potency entry is “inactive”.

For the compound `CC1CC(OC(=O)c2ccccc2O)CC(C)(C)C1` (stereo not given), the Potency result was “inactive”.

`CN(C)c1cccc(O)c1`: the Potency result was “inactive”.

For `CCCCOCCOCCOC(=O)CCCCC(=O)OCCOCCOCCCC`, the Potency result is “inactive”.

As to `O=C(Cl)c1c(Cl)c(Cl)c(C(=O)Cl)c(Cl)c1Cl`, the Potency entry was “inactive”.

Take `O=C1N=C(O)CN1/N=C/c1ccc(-c2ccc([N+](=O)[O-])cc2)o1`: the Potency result is “inactive”.

With `C[C@@H]1O[C@@H](OC[C@H]2O[C@@H](Oc3c(-c4ccc(O)c(O)c4)oc4cc(O)cc(O)c4c3=O)[C@H](O)[C@@H](O)[C@@H]2O)[C@H](O)[C@H](O)[C@H]1O`, the Potency entry is “inactive”.

In the case of `CC1=C(/C=C/C(C)=C/C=C/C(C)=C/CO)C(C)(C)CCC1`, the Potency result was “inactive”.

With `Clc1ccc(Cl)c(Cl)c1Cl`, the Potency entry was “inactive”.

As for `C=C(C)C(=O)OCCC[Si](OC)(OC)OC`, the Potency result was “inactive”.

As to `CC(=O)[C@@]1(O)CC[C@H]2[C@@H]3CCC4=CC(=O)CC[C@]4(C)[C@H]3CC[C@@]21C`, the Potency entry is “inactive”.

In the case of `NC(=O)NNc1ccccc1`, the Potency result is “inactive”.

For the compound `Cc1cc(Cc2ccc(N)c(C)c2)ccc1N`, the Potency result is “inactive”.

In the case of `CS(=O)(=O)c1ccc([C@@H](O)[C@@H](CO)NC(=O)C(Cl)Cl)cc1`, the Potency entry was “inactive”.

Turning to `CCCCC(CC)COC(=O)/C=C\C(=O)OCC(CC)CCCC` (stereo not given), the Potency entry was “inactive”.

As for `O=C(c1cc(O)c(O)c(O)c1)c1ccc(O)c(O)c1O`, the Potency entry is “inactive”.

Regarding `CC(C)NCC(O)COc1cccc2ccccc12` (stereo not given), the Potency entry is “inactive”.

For the compound `Oc1c(Cl)cc(Cl)c(Cl)c1Cl`, the Potency result was “inactive”.

The values above are taken from PubChem BioAssay (Tox21).
